“And” between values parts separate entries of the source, which are not always exact repeats. Identical values can stand only once. About 83,000 compounds went through this panel and 20% of them were active in at least one assay; those are over-represented in the sample as a whole.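 How to read the values: 0–100, growth inhibition (40 = 60% inhibited); 0, no net growth; -100 to 0, cell death (-40 = 40% of starting cells died; -100 = all dead).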 A structure can be active in one record and inactive in another. The source made the active and inactive calls. How the source made its calls: active means growth percent below 10; inactive means the rest.

What all share (assay): NCI-60 one-dose screen, 48 h (100 = growth as untreated, 0 = no growth, -100 = all killed)
Holding throughout (conditions): 10 µM unless noted

Test [1] concerns NCI-H23 lung.
In test [2] the test system is NCI-H322M lung.
Test [3] has as its system HOP-62 NSCLC.
The subject of test [4] is NCI-H460 lung.
Test [5] concerns HOP-92 NSCLC.
In test [6] the test system is NCI-H522 lung.
Test [7] deals with A549/ATCC NSCLC.
For test [8], the system named is 786-0 renal.
The test system of test [9] is COLO 205 colon.
In test [10] the test system is DU-145 prostate.
Test [11] concerns K-562 leukemia.
In test [12] the test system is MALME-3M melanoma.
The test system of test [13] is MDA-MB-231 breast.
Test [14] deals with RXF 393 renal.
Test [15] deals with SF-268 CNS.
Test [16] has as its system SF-295 CNS.
The subject of test [17] is SF-539 CNS.
In test [18] the test system is UACC-257 melanoma.
Test [19] has as its system M14 melanoma.
The subject of test [20] is NCI-H226 lung.

With `Cc1cc(C)c(N)c(Br)c1`, the growth in test [1] was 101% (inactive) and 83.8% (inactive); in test [2], 130% (inactive) and 105% (inactive); in test [3], 92.6% (inactive) and 165% (inactive); in test [4], 114% (inactive) and 101% (inactive); in [5], 82.2% (inactive); in [6], 95.2% (inactive) and 87.9% (inactive). Besides, the growth in test [7] was 104% (inactive) and 106% (inactive); in [8], 102% (inactive) and 93.6% (inactive); in test [9], 102% (inactive) and 105% (inactive); in [10], 122% (inactive) and 109% (inactive); in test [11] it was 107% (inactive) and 96.5% (inactive); in test [12] it was 105% (inactive) and 95.4% (inactive). The growth in test [13] is 112% (inactive) and 98.8% (inactive); in test [14] it was 116% (inactive) and 103% (inactive); in [15], 105% (inactive) and 103% (inactive); in test [16], 127% (inactive) and 110% (inactive); in test [17] it was 108% (inactive) and 92.9% (inactive); in test [18], 106% (inactive) and 105% (inactive). Further, the growth in [19] is 103% (inactive).

With `O=C(Nc1ccc([N+](=O)[O-])cc1Cl)c1cc(Cl)ccc1O`, the growth was -37.1% (active) and -43.6% (active) in test [1]; -0.032% (active) and -21.1% (active) in test [2]; 4.95% (active) and 9.98% (active) in [3]; 0.171% (active) and -3.23% (active) in test [4]; -34.6% (active) and -12.1% (active) in test [6]; 2.95% (active) and 18.5% (inactive) in [7]. In addition, the growth in test [8] is -34.7% (active) and -36.2% (active); in [9] it was -65.9% (active) and -43.8% (active); in test [10] it was 3.92% (active) and 17.7% (inactive); in test [11], 3.36% (active) and 12.4% (inactive); in [12], -8.09% (active) and -27.3% (active); in test [13], -43.3% (active) and -31.2% (active). The growth in [14] is -27.4% (active) and -21.6% (active); in test [15] it was 5.52% (active) and 16.4% (inactive); in [16] it was -56.8% (active) and -57.8% (active); in test [17] it was -16.5% (active) and 4.67% (active); in test [18], -34.2% (active) and 3.09% (active); in [19] it was -24.1% (active) and -34.4% (active).

Regarding `CC1(c2ccc3ccccc3c2)CCC(=O)O1` (stereo not given), the growth is 95% (inactive) in test [1]; 93.5% (inactive) in test [3]; 112% (inactive) in [4]; 106% (inactive) in [5]; 91.3% (inactive) in test [6]; 101% (inactive) in test [7]. Also, the growth in [8] is 103% (inactive); in [9] it was 99.3% (inactive); in test [10], 107% (inactive); in test [11] it was 86.7% (inactive); in test [12], 96.8% (inactive); in [13] it was 111% (inactive). The growth in test [14] is 104% (inactive); in test [15] it was 99.7% (inactive); in [16], 107% (inactive); in [17] it was 95.7% (inactive); in [18] it was 96.5% (inactive); in test [19] it was 117% (inactive).

In the case of `Nc1cc(-c2cccc(OC(F)(F)F)c2)nc2ccc(N3CCCC3)cc12`, the growth in test [20] is 40.2% (inactive) and 48.3% (inactive) and 33.8% (inactive); in [2], 49.5% (inactive) and 51.3% (inactive) and 39% (inactive); in test [3], 57.1% (inactive) and 66.1% (inactive) and 15.6% (inactive); in test [4] it was 7.01% (active) and 7.24% (active) and 3.29% (active); in [5] it was -0.264% (active) and 3.71% (active) and -3.62% (active); in test [6], -13.4% (active) and 4.49% (active) and -38.1% (active). Moreover, the growth in test [7] is 15.1% (inactive) and 18.4% (inactive) and 13.8% (inactive); in test [8], 9.51% (active) and 22.1% (inactive) and 16.1% (inactive); in [9], -58.4% (active) and -35.8% (active) and -80.6% (active); in test [10], 14.4% (inactive) and 16.2% (inactive) and 5.85% (active); in test [11], -12.9% (active) and 4.92% (active) and 3.73% (active); in test [12], -28.6% (active) and 51.7% (inactive) and 24.8% (inactive). For the same molecule, the growth in [13] is 5.28% (active) and 18.1% (inactive) and 29.3% (inactive); in [14], 7.48% (active) and 12.1% (inactive) and 20.7% (inactive); in test [15], 26.1% (inactive) and 28.4% (inactive) and 27.6% (inactive); in test [16] it was 5.27% (active) and 16.2% (inactive) and 9.05% (active); in test [17] it was -39.9% (active) and -21.2% (active) and -28.5% (active); in test [18], -42.2% (active) and 74.8% (inactive) and 48.9% (inactive). Moreover, in test [19], the growth was -72.1% (active) and 1.77% (active) and -1.96% (active).

For the molecule `CCOC(=O)c1sc(N)nc1-c1ccccc1`, the growth in [1] was 101% (inactive); in [2], 97% (inactive); in [3], 87.9% (inactive); in [4], 104% (inactive); in [6] it was 95.5% (inactive); in test [7], 101% (inactive). The growth in test [8] is 95.1% (inactive); in test [9], 102% (inactive); in test [10] it was 113% (inactive); in test [11] it was 96% (inactive); in test [12], 120% (inactive); in [13] it was 117% (inactive). Moreover, the growth is 102% (inactive) in test [14]; 108% (inactive) in test [15]; 88.4% (inactive) in test [17]; 98.1% (inactive) in test [18]; 99.7% (inactive) in test [19].

Consider `CCN(CC)CCOc1ccc(/C=N/Nc2nc3c([nH]2)c(=O)n(C)c(=O)n3C)cc1`, for which the growth is 89.8% (inactive) and 103% (inactive) in [1]; 109% (inactive) and 94.1% (inactive) in test [2]; 103% (inactive) and 108% (inactive) in test [3]; 109% (inactive) and 105% (inactive) in test [4]; 94.6% (inactive) in test [5]; 84.8% (inactive) and 93.3% (inactive) in test [6]. In addition, the growth in test [8] was 91.7% (inactive) and 107% (inactive); in [9] it was 112% (inactive) and 111% (inactive); in test [10], 115% (inactive) and 108% (inactive); in [11], 109% (inactive) and 103% (inactive); in [12], 96.6% (inactive) and 82.1% (inactive); in test [13], 103% (inactive) and 87.4% (inactive). Besides, the growth in [14] is 114% (inactive) and 122% (inactive); in test [15], 111% (inactive) and 102% (inactive); in test [16], 113% (inactive) and 98.7% (inactive); in test [17] it was 97.2% (inactive) and 95.5% (inactive); in [18], 102% (inactive) and 108% (inactive); in [19], 96.7% (inactive) and 97.6% (inactive).

Regarding `COc1cc2c(c(OC)c1OC)-c1ccc(OC)c(=O)cc1[C@@H](NC(C)=O)CC2`, the growth in test [1] was 24.4% (inactive) and 29.4% (inactive) and 12.6% (inactive); in test [2], 47.7% (inactive) and 32.9% (inactive) and 36.1% (inactive); in [3], 31.2% (inactive) and 24.6% (inactive) and 20% (inactive); in test [4], 4.46% (active) and 1.09% (active) and 2.92% (active); in test [5], 57.9% (inactive) and 14% (inactive) and 2.37% (active); in test [6], 15.4% (inactive) and -6.78% (active) and -64.2% (active). In addition, the growth in test [7] is 12.3% (inactive) and 44.9% (inactive); in [8], 17.5% (inactive) and 9.25% (active) and 15.4% (inactive); in test [9] it was -36.4% (active) and 3.13% (active) and -47.6% (active); in test [10] it was -26.3% (active) and 0.564% (active) and -28.6% (active); in test [11], 9.04% (active) and 10.4% (inactive) and -25.7% (active); in [12], 45.1% (inactive) and 43.1% (inactive) and 39% (inactive). For the same molecule, the growth in test [13] is 16.3% (inactive) and -21.5% (active) and -9.65% (active); in test [14] it was 34% (inactive) and 33.7% (inactive) and 15.3% (inactive); in test [15] it was 33.5% (inactive) and 27.5% (inactive) and 35.1% (inactive); in [16], 2.25% (active) and 12.5% (inactive) and 7.89% (active); in [17], -9.65% (active) and -24.7% (active) and -10.6% (active); in [18], 76.9% (inactive) and 66.3% (inactive) and 24.9% (inactive). In test [19], the growth was 2.32% (active) and -7.49% (active) and 1.7% (active).

Take `CC1=C(/C=C/C(C)=C/C=C/C(C)=C/C=N/NC(=S)NC(=S)N/N=C/C=C(C)/C=C/C=C(C)/C=C/C2=C(C)CCCC2(C)C)C(C)(C)CCC1`: the growth was -27.2% (active) and -49.8% (active) in test [1]; 85.1% (inactive) and 63.8% (inactive) in test [2]; -7.59% (active) in test [3]; 8.37% (active) and -6.69% (active) in [4]; -0.81% (active) and -9.45% (active) in test [5]; -84.1% (active) and -88.9% (active) in test [6]. Besides, the growth in test [8] is -41.4% (active) and -58.8% (active); in test [9], -79.7% (active); in [10] it was 45.4% (inactive) and 40.3% (inactive); in [11], 1.87% (active) and -33.1% (active); in test [12], -42.6% (active) and -41.6% (active); in test [13], 21.6% (inactive) and -34.1% (active). In addition, the growth in test [14] is -98.2% (active); in test [15], 30.9% (inactive) and -13% (active); in test [16], 30.3% (inactive) and -7.18% (active); in test [17], -82.5% (active) and -94.5% (active); in [18], 12.7% (inactive) and -28.3% (active); in test [19], -94.8% (active) and -97.5% (active).

Consider `COc1cc(/C=N/Nc2nc3c([nH]2)c(=O)n(C)c(=O)n3C)ccc1O`, for which the growth in test [20] is 103% (inactive) and 113% (inactive); in test [2], 101% (inactive) and 105% (inactive); in test [3] it was 105% (inactive) and 102% (inactive); in test [4], 109% (inactive) and 111% (inactive); in [5], 102% (inactive); in test [6], 87.8% (inactive) and 95.7% (inactive). The growth in test [7] was 105% (inactive) and 97.8% (inactive); in test [8] it was 95.7% (inactive) and 112% (inactive); in test [9] it was 119% (inactive) and 126% (inactive); in test [10], 114% (inactive); in test [11], 91.4% (inactive) and 106% (inactive); in test [12] it was 88.5% (inactive) and 97.9% (inactive). Further, the growth is 96.4% (inactive) and 107% (inactive) in [13]; 122% (inactive) and 123% (inactive) in test [14]; 104% (inactive) and 109% (inactive) in [15]; 115% (inactive) and 118% (inactive) in test [16]; 89.9% (inactive) and 104% (inactive) in [17]; 102% (inactive) and 110% (inactive) in test [18]. Further, in [19], the growth is 102% (inactive) and 108% (inactive).

The values are drawn from PubChem BioAssay (NCI).
